FBA Mtb inh: inhibits M. tuberculosis FBA enzyme | AID 588726 | purified M. tuberculosis FBA, fluorescence read-out | P9WQA3 | 360,000 tested, 2.3% active | inhibition, % at 1 µM
SSB-PriA inh: K. pneumoniae PriA-SSBct interaction inhibition. inhibition, % at 33 µM. AID 1272365. 430,000 tested, 0.6% active. AlphaScreen SSBct-PriA binding, biotinylated peptide; in the data active = inhibition mostly above about 37%, no sharp cut-off; inactive = mostly below about 20%
Mtb bLac sens: beta-lactam sensitization of Mtb H37Rv. M. tuberculosis H37Rv growth with meropenem, percent inhibition. inhibition, % at 25 µM. 330,000 tested, 0.27% active. AID 434955; call rule not given here;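 also: growth measured after seven days incubation then overnight dye step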
Mtb UGM inh: blocks M. tuberculosis UGM enzyme; P9WIQ1; purified UGM, fluorescence polarization probe displacement; inhibition, % at 10 µM; 320,000 tested, 0.06% active; AID 504406; in the data active = inhibition above about 10%, passing the limit was not always enough
GDH-TPI counter-1: GDH-TPI coupled enzyme inhibition counter-screen; GDH-TPI coupled enzyme counterscreen, NADH absorbance; inhibition, % at 4.8 µM; 360,000 tested, 1.2% active; AID 588335; in the data active = inhibition above about 30%
Rv3671c inh: inhibits the M. tuberculosis serine protease Rv3671c. 320,000 tested, 0.048% active. inhibition, % at 5.96 µM. P9WHR9; in the data active = inhibition above about 38%;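 also: extracellular domain of Rv3671c used as enzyme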
Target sequence (P9WHR9 whole entry, looked up, the tested form may be a part): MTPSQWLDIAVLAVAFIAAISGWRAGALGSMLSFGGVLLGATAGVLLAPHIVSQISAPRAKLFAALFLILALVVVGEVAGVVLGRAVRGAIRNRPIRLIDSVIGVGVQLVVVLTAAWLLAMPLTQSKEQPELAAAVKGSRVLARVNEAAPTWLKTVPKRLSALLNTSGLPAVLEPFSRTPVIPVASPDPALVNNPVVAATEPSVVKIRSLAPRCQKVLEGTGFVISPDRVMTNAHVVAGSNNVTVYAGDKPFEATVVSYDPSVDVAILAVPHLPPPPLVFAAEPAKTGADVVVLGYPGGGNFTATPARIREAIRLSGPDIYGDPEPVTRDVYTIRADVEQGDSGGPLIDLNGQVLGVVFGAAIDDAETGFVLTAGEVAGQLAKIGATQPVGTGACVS
Mtb FBA inh conf: confirmation of M. tuberculosis fructose-bisphosphate aldolase inhibitors | 5,600 tested, 78% active | purified M. tuberculosis FBA, fluorescence read-out | shares compounds with FBA Mtb inh | inhibition, % at 1 µM
GDH-TPI counter-2: GDH-TPI inhibition counter-screen for FBA inhibitors | GDH-TPI coupled enzyme counterscreen, fluorescence | inhibition, % at 1 µM | AID 652141 | 5,600 tested, 81% active | shares compounds with FBA Mtb inh; in the data active = inhibition above about 10%
GDH-TPI DR: inhibits GDH-TPI coupling enzymes in dose response. shares compounds with FBA Mtb inh. GDH-TPI coupled enzyme assay, fluorescence, artifact counterscreen. 170 tested, 79% active. IC50, µM; call rule not given here
Hits are given with their value; – = inactive; · = no result shown; + = active, no number. Most compounds without a hit are left out; they make up all but 3.2% or so of the library. Rule as the data show it, unless noted: active = inhibition above about 27%; inactive = the rest.

SMILES | FBA Mtb inh | SSB-PriA inh | Mtb bLac sens | Mtb UGM inh | GDH-TPI counter-1 | Rv3671c inh | Mtb FBA inh conf | GDH-TPI counter-2 | others
CC(=O)Oc1c(-c2ccc(Br)o2)oc2ccccc2c1=O | 79 | – | – | – | – | – | 47 | 41
O=C(NCCc1ccccc1)C1CC(=O)N(c2ccc3c(c2)OCCO3)C1 (stereo not drawn) | 28.2 | – | – | – | – | – | 38.4 | 20.6
Cc1cc(C(O)c2ncc(-c3cccc4ccccc34)[nH]2)ccc1F (stereo not drawn) | 40 | · | · | · | – | · | 56 | 41
CCc1nc(Nc2ccncc2)c2oc3ccccc3c2n1 | 57 | – | – | – | 40 | – | 49 | 41
Cc1ccc(-c2nc3ncccc3o2)cc1NC(=O)CC(C)C | 30 | – | – | – | – | – | – | –
O=C(c1ccno1)N(Cc1ccccc1)c1nc2c(Cl)cccc2s1 | · | – | · | · | · | · | · | ·
CC(=O)Nc1ccc(CC(=O)N2CCc3ncncc3C2)cc1 | · | – | · | · | · | · | · | ·
COc1cc2c3nnc(-c4ccccc4)c-3cn(Cc3ccc(F)cc3)c2cc1OC | 31.8 | – | – | – | – | – | 127.3 | 93.6
COc1cccc(CC(NC(C)=O)C(=O)NC2CCN(c3nc(C)cc(C)c3C#N)CC2)c1 (stereo not drawn) | 29.1 | – | – | – | – | – | 57.8 | 52.4
FC(F)(F)c1ccc2c(c1)N1CCCC1CN2 (stereo not drawn) | – | – | – | – | – | – | · | ·
O=C(COc1ccc2ccc(=O)oc2c1)NCCN1CCOCC1 | 27 | · | · | · | – | · | 123 | 95
O=C(NCc1cccs1)c1cn(Cc2ccccc2)nc1OCc1ccccc1 | · | – | · | · | · | · | · | ·
Cc1ccc2ccc(C#N)cc2c1O | 35.6 | · | · | · | – | · | + | +
CC(C)(O)c1cc2ccc(C#Cc3ccsc3)cc2c(=O)o1 | 50 | – | – | – | – | – | 32 | 31
Cc1ccc(-c2csc(NC(=O)CN3CC(C)OC(C)C3)n2)cc1 (stereo not drawn) | 42 | – | – | – | – | – | 88 | 67
Nc1nonc1-n1nnc(C(=O)NN=Cc2ccc3c(c2)OCO3)c1CSc1ccccc1 | · | – | · | · | · | · | · | ·
Cc1cc(=O)oc2c(C)c(OCC(=O)N3CCN(c4ccccc4)CC3)ccc12 | – | – | – | – | – | – | · | ·
COC(=O)c1oc2ccc(Cl)cc2c1N | 67 | – | – | – | – | – | – | –
COc1ccc(C(=O)NCc2cccnc2)cc1 | – | – | – | – | – | – | · | ·
O=C(NCC1CCN(Cc2cccs2)CC1)C(=O)NC1CC1 | · | – | · | · | · | · | · | ·
Fc1ccc(C=NNC(=S)Nc2cccnc2)cc1 | · | – | · | · | · | · | · | ·
Oc1cccc(C=NNc2cc(N3CCCC3)nc(N3CCCC3)n2)c1 | · | – | · | · | · | · | · | ·
c1coc(-c2cnc3ccccc3n2)c1 | 105.8 | · | · | · | – | · | 68.8 | 46.0
O=C(NC1CCCCC1)c1ccc2[nH]c(=O)c(=O)[nH]c2c1 | 41.1 | – | – | – | – | – | – | – | GDH-TPI DR=4.28
CCOc1ccc2oc(C(=O)NCC3CCCO3)c(C)c2c1 (stereo not drawn) | – | – | – | – | – | – | · | ·
SMILES | FBA Mtb inh | SSB-PriA inh | Mtb bLac sens | Mtb UGM inh | GDH-TPI counter-1 | Rv3671c inh | Mtb FBA inh conf | GDH-TPI counter-2 | others
COc1ccc(-c2c(NC(=O)c3ccco3)oc3c(C)cccc3c2=O)cc1 | 52.7 | – | – | – | – | – | – | –
O=C1CSC(=NNC(=O)c2ccccc2)N1 | · | – | · | · | · | · | · | ·
COc1ccc2oc(C(=O)NCC3CCCO3)c(C)c2c1 (stereo not drawn) | – | – | – | – | – | – | · | ·
Cc1cc(NC(=O)c2cccc(C(F)(F)F)c2)n(-c2ncnc3c2cnn3-c2cccc(Cl)c2)n1 | · | – | · | · | · | · | · | ·
COc1c(C)cc(C(O)c2ncc(-c3ccccc3C(F)(F)F)[nH]2)cc1C (stereo not drawn) | – | · | · | · | – | · | · | ·
Cc1cc2nn(-c3ccc(Cl)cc3)nc2cc1N | 41 | – | – | – | – | – | 111 | 97
O=C(Nc1cnn(C2CCOCC2)c1)Nc1c(F)cccc1F | · | – | · | · | · | · | · | ·
COc1cc2c(cc1OC)CN(Cc1ccccc1)CC2 | – | – | – | – | – | – | · | ·
NCCSC1CC(=O)N(c2ccc(F)cc2)C1=O (stereo not drawn) | – | – | – | – | – | – | · | ·
CCn1nccc1C(=O)Nc1nc(-c2ccc(C(=O)OC)cc2)cs1 | · | – | · | · | · | · | · | ·
COc1ccc(C[C@](C)(O)CNC(=O)c2cccnc2SC)cc1 | · | – | · | · | · | · | · | ·
O=C(Cc1cccs1)NCCn1nc(-c2cccnc2)n(C2CC2)c1=O | · | – | · | · | · | · | · | ·
Nc1nnc(/C=C/c2ccccc2Cl)s1 | 28 | – | – | – | – | – | – | – | GDH-TPI DR=3.9
Cn1c2ccccc2c(=O)c2cc(C#CC3=CCCCC3)ccc21 | 86.1 | – | – | – | – | – | 151.3 | 113.2
COCc1cc(=O)n2[nH]c(-c3ccco3)cc2n1 | 33.6 | – | – | – | – | – | – | –
Cc1cccn2c(=O)c(/C=C(\C#N)C(=O)NC3CCS(=O)(=O)C3)c(Oc3ccc(F)cc3)nc12 (stereo not drawn) | 32 | – | – | – | – | – | + | +
CNC(=O)c1cc2c(cn1)[nH]c1ccccc12 | – | – | – | – | – | – | · | ·
Cc1cccc(N=Cc2c(O)n(Cc3ccc4c(c3)OCO4)c(=O)c3ccccc23)n1 | · | – | · | · | · | · | · | ·
CC(NCc1ccc(Cl)cc1Cl)C(O)c1ccccc1 (stereo not drawn) | – | – | – | – | – | – | · | ·
COc1cccc(C(=O)Nc2ccc(-c3nc4ccccc4o3)c(O)c2)c1 | 43 | – | – | – | 33 | – | 46 | 33
Cc1ccc2cc(C#N)c(NCCCNC(=O)C3CCCO3)nc2c1 (stereo not drawn) | 51.4 | – | – | – | – | – | 92.4 | 85.8
COc1c(C)cc(C(O)c2ncc(-c3cccc4ccccc34)[nH]2)cc1C (stereo not drawn) | 35 | · | · | · | – | · | + | +
FC(F)(F)c1ccc2c(c1)NCC1CCCN21 (stereo not drawn) | 45 | – | – | – | – | – | 54 | 50
COc1cc(NC(=O)CCc2csc(NC(=O)NC3CCCCC3)n2)cc(OC)c1OC | · | – | · | · | · | · | · | ·
COc1ccc(-c2noc(-c3c(C)cc(C)n(CC(=O)Nc4cccc(Cl)c4C)c3=O)n2)cc1 | · | – | · | · | · | · | · | ·
O=C(Nc1ccc2c(c1)CCCN2C(=O)c1cccs1)c1c(F)cccc1F | – | – | – | – | – | – | · | ·
COc1ccc(-c2cc3nc4ccccc4n3c(N)c2C#N)cc1 | 41 | – | – | – | – | – | + | +
N#Cc1nc(-c2ccco2)oc1N1CCOCC1 | 82.1 | – | – | – | – | – | 198.3 | 160.0
CCCN(CC(=O)Nc1cc(Cl)ccc1Cl)C(=O)/C=C/c1cc(OC)ccc1OC | 39 | – | – | – | – | – | + | +

Assay outcomes (PubChem)
